MITF inh = blocks human microphthalmia-associated transcription factor; AlphaScreen MITF homodimerization, bead proximity signal; inhibition, % at 2.6 µM; 650,000 tested, 0.91% active; AID 1259374; in the data active = inhibition above about 50%;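 note: 0% = vehicle wells with protein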
GPR151 ag = human GPR151 activation. Q8TDV0. PathHunter beta-arrestin GPR151 cells, luminescence. activation, % at 11.2 µM. 650,000 tested, 1% active. AID 1508602; in the data active = activation above about 4.9%;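 note: 0% = median of compound wells and 100% = cells with positive control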
Target sequence (Q8TDV0 whole entry, looked up): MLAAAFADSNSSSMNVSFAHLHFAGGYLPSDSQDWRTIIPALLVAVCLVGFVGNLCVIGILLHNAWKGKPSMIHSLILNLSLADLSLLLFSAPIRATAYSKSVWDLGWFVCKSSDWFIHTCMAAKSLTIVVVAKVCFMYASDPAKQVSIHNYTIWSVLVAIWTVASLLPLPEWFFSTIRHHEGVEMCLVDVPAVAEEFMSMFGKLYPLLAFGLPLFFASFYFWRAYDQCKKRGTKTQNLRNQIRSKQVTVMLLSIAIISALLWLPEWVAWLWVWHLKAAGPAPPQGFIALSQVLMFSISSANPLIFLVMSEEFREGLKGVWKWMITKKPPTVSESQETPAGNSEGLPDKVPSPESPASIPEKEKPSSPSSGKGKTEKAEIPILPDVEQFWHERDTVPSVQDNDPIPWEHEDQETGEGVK
TEAD-YAP inh = TEAD-YAP interaction inhibition. inhibition, % at 9.12 µM. AID 1259422. 640,000 tested, 1.4% active. HEK-TIYL cells, TEAD-Gal4/YAP UAS-luciferase luminescence; in the data active = inhibition above about 32%;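 note: 0% = median of test compound wells and 100% = reference inhibitor wells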
FBW7 act = activators of human E3 ligase FBW7 | 650,000 tested, 0.13% active | AlphaScreen FBW7–phospho-cyclin E peptide binding, activator screen | AID 1259310 | normalized activity (activation), % at 26.1 µM; in the data active = normalized activity above about 1.9%;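 note: purified mutant Fbw7 with reduced substrate affinity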
MITF inh conf = confirmation of human MITF inhibitors | AID 1259372 | shares compounds with MITF inh | inhibition, % at 2.6 µM | 4,700 tested, 16% active | AlphaScreen MITF homodimerization, biotin/His-MITF beads;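 active = inhibition above a cutoff derived from the DMSO control wells, cut at about 28% in these data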;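 note: 0% = MITF dimer wells with DMSO only; inhibitors lower the bead chemiluminescence by keeping MITF from dimerizing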
AS interf DR = optically interferes with AlphaScreen signal in dose response; 480 tested, 6% active; IC50, µM; AID 1259373; AlphaScreen optical interference counterscreen, cell-free; shares compounds with MITF inh; call rule not given here
AS interf ctr = counter-screen: compounds optically interfering with AlphaScreen | shares compounds with MITF inh | LysRS AlphaScreen counterscreen, signal interference, triplicate | inhibition, % at 2.6 µM | 4,700 tested, 7.6% active;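 active = inhibition above a cutoff derived from the DMSO control wells, cut at about 30% in these data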
Numbers without * were called inactive. In the library only some 3.4% were active in any assay of this set; here they are far more common.

Results for Cc1ccc(OCCN2CCCC(C)C2)c([N+](=O)[O-])c1 (stereo unspecified) ?
MITF inh: 58.3*; GPR151 ag: -0.6; TEAD-YAP inh: 8.5; FBW7 act: -0.1; MITF inh conf: 12.5; AS interf ctr: 11.6

How did Cc1cc(C)cc(OCCCCn2cncn2)c1 do in these assays?
MITF inh: 61.5*; GPR151 ag: 0.2; TEAD-YAP inh: -0.2; FBW7 act: -0.5; MITF inh conf: 0.8; AS interf ctr: 4.7

How did COCC1CCCN(C(=O)C2CC(Cc3cccc(OC)c3)=NO2)C1 (stereo unspecified) do in these assays?
MITF inh: -15.3; GPR151 ag: -0.1; TEAD-YAP inh: -31.8; FBW7 act: -0.1

What do the screens show for `Cc1ccc(C)n1C(CC(=O)O)c1cccc(Cl)c1` (stereo unspecified)?
MITF inh: 76.8*; GPR151 ag: -0.1; TEAD-YAP inh: 2.7; FBW7 act: -0.3; MITF inh conf: 15.5; AS interf ctr: 7.0

How did CCOc1ccccc1C(=O)N/N=C/c1cccc(OC)c1O do in these assays?
MITF inh: 12.8; GPR151 ag: -1.6; TEAD-YAP inh: -2.2; FBW7 act: 0.3

What do the screens show for `CC(C)c1ccc(S(=O)(=O)NC2CC(C)(C)NC(C)(C)C2)cc1`?
MITF inh: 4.6; GPR151 ag: 0.3; TEAD-YAP inh: -0.3; FBW7 act: -0.2

Results for CC(C)(C)c1cc(Cl)ccc1OCCOCCN1CCOCC1 ?
MITF inh: 64.3*; GPR151 ag: -1.4; TEAD-YAP inh: -11.6; FBW7 act: -0.1; MITF inh conf: 9.8; AS interf ctr: 1.4

Results for COc1ccc(CC(=O)Nc2cc(Nc3ccccc3-c3ncccn3)c(C(F)(F)F)cn2)cc1 ?
MITF inh: -3.1; GPR151 ag: 0.5; TEAD-YAP inh: -4.3; FBW7 act: -0.2

What do the screens show for `COc1ccc(Cl)cc1N1C(=O)C2CCCN2C1c1ccccc1` (stereo unspecified)?
MITF inh: 5.7; GPR151 ag: 0.6; TEAD-YAP inh: 2.5; FBW7 act: 0.8

Results for Cc1ccc(C(=O)N/C(=C/c2ccc([N+](=O)[O-])o2)C(=O)O)cc1 ?
MITF inh: 70.2*; GPR151 ag: 0.9; TEAD-YAP inh: 6.3; FBW7 act: 0.0; MITF inh conf: 53.7*; AS interf DR: >5.88; AS interf ctr: 4.5

Results for COc1cc(CN2CCN(Cc3ccncc3)CC2)cc(OC)c1OC ?
MITF inh: 70.5*; GPR151 ag: -0.2; TEAD-YAP inh: 13.7; FBW7 act: -0.4; MITF inh conf: 13.7; AS interf ctr: 16.0

What do the screens show for `Cc1ccccc1S(=O)(=O)NNC(=O)C(=O)NNc1ccccn1`?
MITF inh: 53.7*; GPR151 ag: 1.2; TEAD-YAP inh: -0.6; FBW7 act: -0.3; MITF inh conf: 47.0*; AS interf ctr: 75.1*

Results for COc1ccc2cc3c(N)nn(C(=O)c4cncc(Br)c4)c3nc2c1 ?
MITF inh: 10.4; GPR151 ag: -1.2; TEAD-YAP inh: 12.1; FBW7 act: 0.5

What do the screens show for `CN(C)c1cccc(Nc2ccc(-c3ccccc3C=O)cn2)c1`?
MITF inh: 62.5*; GPR151 ag: 0.2; TEAD-YAP inh: -15.6; FBW7 act: -1.5; MITF inh conf: 55.5*; AS interf ctr: 61.3*

Results for CCOC(=O)c1c(-c2ccc(OC)c(OC)c2)csc1NC(=O)CCN1CCN(C)CC1 ?
MITF inh: 81.0*; GPR151 ag: -0.8; TEAD-YAP inh: 5.0; FBW7 act: -0.2; MITF inh conf: -4.8; AS interf ctr: 3.5

How did CCOC(=O)c1c(-c2ccc(F)cc2)csc1NC(=O)CN1CCOCC1 do in these assays?
MITF inh: -5.7; GPR151 ag: 0.5; TEAD-YAP inh: -2.1; FBW7 act: -0.1

Results for Cc1nc([N+](=O)[O-])cn1CC(=O)Nc1ccc(F)c(Cl)c1 ?
MITF inh: 52.6*; GPR151 ag: 2.1; TEAD-YAP inh: 12.5; FBW7 act: 0.2; MITF inh conf: -6.2; AS interf ctr: -3.8

Results for O=C(/C=C/c1ccc2c(c1)OCO2)CC1(O)C(=O)N(Cc2ccccc2)c2ccccc21 (stereo unspecified) ?
MITF inh: 68.3*; GPR151 ag: 0.0; TEAD-YAP inh: 15.5; FBW7 act: 0.2; MITF inh conf: 5.5; AS interf ctr: 14.4

What do the screens show for `CCCC(=O)N1CCCC(c2nc(-c3cccc(OC)c3)no2)C1` (stereo unspecified)?
MITF inh: -0.4; GPR151 ag: -1.3; TEAD-YAP inh: -8.1; FBW7 act: 0.1

What do the screens show for `OCc1ccccc1-c1cnn2c(N3CCC[C@H]3CO)ccnc12`?
MITF inh: -20.6; GPR151 ag: 0.4; TEAD-YAP inh: -16.7; FBW7 act: -0.6

How did COc1ccc(C2=N/C(=C\c3cccs3)C(=O)O2)cc1[N+](=O)[O-] do in these assays?
MITF inh: 17.3; GPR151 ag: -0.9; TEAD-YAP inh: 1.9; FBW7 act: 1.2

Results for O=C(CNCCc1ccccc1)Nc1ccc(C(=O)N2CCCCC2)cc1 ?
MITF inh: 52.0*; GPR151 ag: -0.1; TEAD-YAP inh: -13.2; FBW7 act: 0.4; MITF inh conf: 9.7; AS interf ctr: 18.6

How did Cc1cccc(NC(=O)c2ccc(NS(=O)(=O)c3ccc4[nH]cc(C(=O)O)c(=O)c4c3)cc2)c1 do in these assays?
MITF inh: 70.1*; GPR151 ag: 0.7; TEAD-YAP inh: 5.2; FBW7 act: 0.6; MITF inh conf: 40.7*; AS interf ctr: -5.2

What do the screens show for `Fc1ccc(CN2CCN(CCCc3ccccc3)CC2)cc1`?
MITF inh: 58.6*; GPR151 ag: -1.3; TEAD-YAP inh: -4.0; FBW7 act: 0.0; MITF inh conf: 5.0; AS interf ctr: -0.2

What do the screens show for `COc1ccc(C2NC(=O)NC(C)=C2C(=O)OCCOC(C)C)cc1` (stereo unspecified)?
MITF inh: 10.3; GPR151 ag: 0.9; TEAD-YAP inh: -15.0; FBW7 act: 0.9

What do the screens show for `COC(=O)Cc1c(C)c2c(OCC(=O)c3cccc([N+](=O)[O-])c3)cc(C)cc2oc1=O`?
MITF inh: -2.7; GPR151 ag: 2.7; TEAD-YAP inh: -10.8; FBW7 act: -0.1

Results for CCOC(=O)c1sc(NC(=O)CN2C(C)CCCC2C)c(C(=O)OCC)c1C (stereo unspecified) ?
MITF inh: 58.1*; GPR151 ag: 1.9; TEAD-YAP inh: -2.6; FBW7 act: 0.1; MITF inh conf: -4.8; AS interf ctr: 3.1

How did O=C(Nc1cccc(Cl)c1N1CCN(CC2CC2)CC1)c1ccc(Br)o1 do in these assays?
MITF inh: 7.7; GPR151 ag: -0.9; TEAD-YAP inh: -11.8; FBW7 act: -0.1

How did c1coc(CN2CCN(C3CCCCC3)CC2)c1 do in these assays?
MITF inh: 64.0*; GPR151 ag: 0.0; TEAD-YAP inh: -1.9; FBW7 act: 0.1; MITF inh conf: 7.0; AS interf ctr: 2.1

What do the screens show for `O=S(=O)(c1ccccc1)N1CCN(CC(O)COCc2ccco2)CC1` (stereo unspecified)?
MITF inh: 93.7*; GPR151 ag: -1.9; TEAD-YAP inh: 1.0; FBW7 act: -0.1; MITF inh conf: 17.4; AS interf ctr: 0.7
